In PubChem BioAssay:

Test system: Plasmodium falciparum Sir2 (PF13_0152, Sir2A)
Test: Plasmodium falciparum Sir2A binding compounds – biochemical, small-molecule microarray, 635 nm fluorescence, primary screen (AID 1098);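 further: score merges spot fluorescence intensity with its signal-to-noise ratio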
Settings: fluorescence 635 nm, higher = more signal

| Structure (SMILES) | composite z-score |
| --- | --- |
| CCCC1(C(=O)OC)C=C2C(=C(C)C(=O)C2C)CN1 (stereo not drawn) | -0.79 |
| NCCCCCNC(=O)[C@@H]1C[C@@H]2C(=O)N[C@@H](CCCCN)C(=O)N2[C@@H]1c1ccc(O)cc1 | 1.57 |
| CCCN1C(=O)[C@]2(Cc3ccccc31)N=C(c1ccc(OCCCO)cc1)O[C@@H]2c1ccccc1 | 1.07 |
| CCN(CC)c1ccc(N2CC=CC34O[C@@H]5/C=C\CCCOC(=O)C5[C@H]3C(=O)N(C(C)CO)[C@@H]4C2=O)cc1 (stereo partly drawn) | 1.03 |
| NC(=O)[C@H]1[C@@H]2C(=O)O[C@@H](c3ccccc3)[C@@H](c3ccccc3)N2[C@@H](c2ccc(OCCO)cc2)[C@]12C(=O)Nc1ccc(C#CCCO)cc12 | 0.912 |
| CC(C)C(CO)N1C(=O)[C@@H]2[C@H]3C(=O)OCC=C[C@H]3OC23C=CCN(c2ccc(Cl)cc2)C(=O)[C@@H]13 (stereo partly drawn) | -1.14 |
| C=CCNC(=O)[C@@H]1[C@H]2C(=O)O[C@H](c3ccccc3)[C@H](c3ccccc3)N2[C@H](c2ccccc2OCCO)[C@@]12C(=O)Nc1ccc(C#CCC(C(=O)OC)C(=O)OC)cc12 | 1.66 |
| COc1ccc(C#Cc2ccc3c(c2)[C@]2(C(=O)N3)[C@H](C(=O)O)[C@H]3C(=O)O[C@H](c4ccccc4)[C@H](c4ccccc4)N3[C@@H]2c2ccc(O)cc2)cc1 | 1.52 |
| CCCC[C@@H](O)C1=C(COC)C[C@H]2C(=O)N(Cc3ccccc3)C(=O)[C@H]2[C@H]1CO | 0.516 |
| COC(=O)[C@@]1(Cc2ccc(F)cc2)[C@H]2c3cc(C(=O)N4CCCC4)n(Cc4ccc(C)c(F)c4F)c3C[C@H]2CN1C(=O)c1ccccc1 | 0.961 |
| C=CCNC(=O)[C@@H]1[C@H]2C(=O)O[C@H](c3ccccc3)[C@H](c3ccccc3)N2[C@H](c2ccc(O)cc2)[C@@]12C(=O)N(C(=O)OCCOC)c1ccc(C#CC3=CCCCC3)cc12 | 1.04 |
| C#Cc1cc2ccccc2oc1=O | 0.253 |
| COc1cc(NN2C(C(O)c3cc(OC)c(OC)c(OC)c3)C=CC3C(=O)N(C)C(=O)C32)cc(OC)c1OC (stereo not drawn) | 1.03 |
| CO[C@H]1O[C@H](CO)[C@@H](OC(=O)Nc2ccccc2)[C@H](OC(=O)c2cc3ccccc3[nH]2)[C@H]1OC(=O)c1cc2ccccc2[nH]1 | 0.494 |
| CCOC(=O)C[C@H]1[C@H](OC(=O)Cc2ccc3c(c2)OCO3)[C@@H](NC(=O)c2ccc3ccccc3n2)c2cc(OCCCO)ccc2N1C(=O)c1ccc2ccccc2n1 | 0.138 |
| COc1ccc(C#Cc2ccc3c(c2)[C@]2(C(=O)N3)[C@H](c3ccc(OCCO)cc3)N3[C@H](c4ccccc4)[C@H](c4ccccc4)OC(=O)[C@H]3[C@@H]2C(=O)NC[C@H](O)c2ccccc2)cc1 | 0.614 |
| NCCCCCNC(=O)[C@H]1C[C@H]2C(=O)N3CCC[C@H]3C(=O)N2[C@H]1c1cccc(OCCO)c1 | 0.685 |
| CO[C@H]1O[C@H](CO)[C@@H](OC(=O)Nc2ccc(Br)cc2)[C@@H]2OC(=O)[C@@H](Cc3ccccc3)C/C=C/C[C@H](Cc3ccccc3)C(=O)O[C@@H]12 | 0.939 |
| CCOC(=O)[C@@H]1CCCCN1C(=O)C(=O)OC | 0.157 |
| O=C(Cc1ccccc1)[C@H]1C2C=CCCC(c3ccccc3)=C2CN1Cc1ccccc1 (stereo partly drawn) | -0.313 |
| CCOC(=O)C[C@H]1[C@H](OC(=O)Cc2ccc3c(c2)OCO3)[C@@H](NC(=O)C2CCCCC2)c2cc(OCCCO)ccc2N1C(=O)c1ccccc1 | 0.0882 |
| C=C[C@H](C)[C@H](OC(=O)Nc1ccc(SC)cc1)c1ccc(OCCO)cc1 | 1.12 |
| CCCCC(CC)C(O)C1C=CC2C(=O)N(c3ccccc3)C(=O)C2N1Nc1ccccc1F (stereo not drawn) | 1.02 |
| Cc1ccc(C(C)CC(O)C2C=CC3C(=O)N(c4ccccc4)C(=O)C3N2Nc2ccccc2)o1 (stereo not drawn) | 0.844 |
| CCOC(=O)C1=C[C@@H](C(C)(C)C)N(S(=O)(=O)c2ccc(C)cc2)[C@H]1c1cccc2ccccc12 | 0.462 |
| CC(C)N1C(=O)C[C@@](C(=O)NC2CC2)(c2ccc([N+](=O)[O-])cc2)[C@H]1c1ccc(CO)cc1 | -0.66 |
| COC(=O)c1c(CC[C@@H](CO)NC(=O)N2CCC[C@H]2Cn2cc(C3(O)CCCCC3)nn2)oc(C(C)=O)c1C(=O)OC | 1.65 |
| NC(=O)NCC#Cc1ccc2c(c1)[C@]1(C(=O)N2)[C@H](c2ccccc2OCCO)N2[C@H](c3ccccc3)[C@H](c3ccccc3)OC(=O)[C@H]2[C@@H]1C(=O)NC[C@H](O)c1ccccc1 | 0.342 |
